The values below come from PubChem BioAssay (NCATS).

A number with no mark means an inactive call. Where a call stands in place of a potency, no number is given. Active and inactive are the calls of the source. The call rests on the fitted dose curve; in most records, active means well fitted inhibition curve with a large enough effect; inconclusive means small, poorly fitted or top-dose-only effect; inactive means flat fitted curve, though single readings scatter.
Potency means the concentration at half of the fitted maximal effect.

The subject of the experiment is Nanoluciferase (engineered Oplophorus gracilirostris luciferase). Kind of experiment: Primary Nanoluciferase (NLuc) qHTS assay for identification of artifact compounds. (AID 1845222). The following applies: NLuc-conditioned medium, Nano-Glo luminescence, 5 min; series mostly up to 54.1 µM. The text has this:
PI: Alexander Tropsha Ph.D.
UNC Eshelman School of Pharmacy
University of North Carolina, Chapel Hill, North Carolina
Hits from high-throughput screening (HTS) of chemical libraries are often false positives due to their interference with the assay detection technology. In response to this problem, we generated the largest publicly available library of chemical liabilities and developed a free webtool to predict HTS artifacts, both of which are described herein. More specifically, we generated, curated, and integrated HTS datasets for thiol reactivity, redox activity, and luciferase (firefly and nano) activity. Using these curated datasets, we developed and validated several Quantitative Structure-Interference Relationship (QSIR) models to predict nuisance behavior. […] These models were employed for virtual profiling of the National Center for Advancing Translational Science's (NCATS) in-house library, and 256 compounds for each assay were selected for the experimental validation of nuisance behavior. The BA for these external predictions ranged from 58 to 78% for compounds within the applicability domains of the models. […] The models developed in this study, along with aggregation models previously developed by our group (SCAM Detective) were implemented in "Liability Predictor," an online tool which may be used as part of chemical library design or for triaging HTS hits. Both the models and the curated datasets are publicly available at https://liability.mml.unc.edu/.
SEQUENCE No. (e.g., 1, 2, 3, etc.); […] (e.g., Cells, Incubation, Reagent, etc.); VALUE; DESCRIPTION.
1; Reagent; 2 uL; Nanoluciferase media.
2; Compounds and control; 16 nL; Kalypsis pin tool (Wako USA) equipped with a 1536-well pin head.
4; Reagent; 2 uL; Luciferase enzyme.
6; Detection; Luminescence, ViewLux microplate reader.
NOTES (numbers refer to Sequence numbers above)
1. Medium was collected from the culture flasks of NLuc-expressing S16 cells (80% confluent) prior to cell plating, filtered through a 0.22um filter, and frozen at -20C prior to use. Media was diluted (1:55) and 2 uL was dispensed into all wells of a 1536-well assay plate (solid-bottom white plate; Greiner Bio One, Monroe, NC).
2. A Wako Pin-tool (Wako Automation, Richmond, VA) was used to transfer 16 nL of compounds (consisting of 7-plates in qHTS format, final concentration range 18.3 nM to 114 uM) or control Cilnidipine (final concentration range 623 nM to 80 uM).
3. 15 min. incubation at room temperature protected from light.
4. 2 uL of NLuc substrate (1:100 in Nano-Glo luciferase buffer; Nano-Glo luminescence assay, Promega, Madison, WI) was dispensed for a final assay volume of 4 uL.
5. Plates were centrifuged (121xg, 15 seconds) and incubated for 5 minutes.
6. Samples were read for luminescence on a ViewLux CCD imager (PerkinElmer). Data were normalized to no-enzyme (0% activity) and no-inhibitor (DMSO; 100%) controls and the resulting percent inhibition data were fitted to a 4-parameter Hill equation using NCATS in-house software.
With `Clc1ccc2c(c1)N=C(N1CCNCC1)c1ccccc1N2`, the Potency result was “inactive”.

As to `COc1cc(NS(=O)(=O)c2ccc(N)cc2)nc(C)n1`, the Potency result is “inactive”.

In the case of `O=C(O)CNC(=O)CNC(=O)CNC(=O)CSC(=O)c1ccccc1`, the Potency result was “inactive”.

As for `CCC(C(=O)NC(=O)NC(C)=O)c1ccccc1` (stereo not given), the Potency entry is “inactive”.

Take `N[C@@H](Cn1ccc(=O)c(O)c1)C(=O)O`: the activity, negative = inhibition is -6.53% [at 6.45 µM].

Regarding `Cc1ccccc1C(=O)N1CC/C(=N\OS(=O)(=O)O)c2ccc(Cl)cc21`, the Potency is 26.9 µM (active).

On to `O=C1NC(=O)/C(=C/c2ccc3c(c2)OC(F)(F)O3)S1`, for which the Potency entry was “inactive”.

Turning to `CCN1CCN(c2cc(-c3ccc(F)cc3)c3c(n2)CCCCCC3)CC1`, the Potency entry was “inactive”.

Take `Nc1c(NC/C=C\COc2cc(CN3CCCCC3)ccn2)c(=O)c1=O`: the Potency entry was “inactive”.

Consider `CN1[C@@H]2CC[C@H]1CC(NC(=O)n1c(=O)[nH]c3ccccc31)C2` (stereo not given in full), for which the Potency result was “inactive”.

`CC(C)N(CCC(=O)c1ccc2ccccc2c1)Cc1ccccc1`: the Potency is 1.2 µM (active).

On to `CC(=O)OCC(=O)Nc1cc(C#N)cc(NC(=O)COC(C)=O)c1Cl`, for which the Potency result is “inactive”.

Turning to `COc1ccccc1N1CCN(CCN2C(=O)CC3(CCCC3)CC2=O)CC1`, the Potency entry is “inactive”.

Take `CN(C)C(=O)CNC(=O)Cc1ccccc1`: the Potency result was “inactive”.

As to `C[C@H](CN1CCCC1)C(=O)c1ccc(C(F)(F)F)cc1`, the Potency entry is “inactive”.

On to `CO/N=C(/C(=O)N[C@@H]1C(=O)N2C(C(=O)O)=C(Cn3nnc(C)n3)CS[C@H]12)c1csc(N)n1`, for which the Potency entry was “inactive”.

Take `CC1CN(c2cc3c(cc2F)c(=O)c(C(=O)O)cn3-c2ccc(F)cc2F)CCN1` (stereo not given): the Potency entry is “inactive”.

On to `CO[C@]1(NC(=O)CSC(F)F)C(=O)N2C(C(=O)O)=C(CSc3nnnn3CCO)CO[C@H]21`, for which the Potency entry was “inactive”.

Turning to `Cn1cc(S(C)=O)c(=O)c2ccc(F)cc21` (stereo not given), the Potency result is “inactive”.

On to `CCN(CC)CCOc1ccc(/C(=C(\Cl)c2ccccc2)c2ccccc2)cc1`, for which the Potency entry was “inactive”.

Take `CCCCNc1ccc(C(=O)OCCN(CC)CC)cc1`: the Potency entry was “inactive”.

Take `O=[N+]([O-])c1nccn1CO[C@@H](CO)[C@H](O)CO`: the Potency entry was “inactive”.

On to `Cc1cccc(N(C)C(=S)Oc2ccc3c(c2)CCC3)c1`, for which the Potency result is “inactive”.

Turning to `CCCN(CCC)C(=O)C(CCC(=O)OCCCN1CCN(CCOC(=O)Cc2c(C)n(C(=O)c3ccc(Cl)cc3)c3ccc(OC)cc23)CC1)NC(=O)c1ccccc1` (stereo not given), the Potency entry is “inactive”.

Take `CN(CC1(C)CCCO1)S(=O)(=O)c1ccc(Cl)c(S(N)(=O)=O)c1` (stereo not given): the Potency entry is “inactive”.

Turning to `OC1(c2ccc(Cl)c(C(F)(F)F)c2)CCN(CCCC(c2ccc(F)cc2)c2ccc(F)cc2)CC1`, the Potency result is “inactive”.

Regarding `CC1CC(=O)NN=C1c1ccc(NCC(C)(C)NCC(O)COc2cc(Cl)ccc2C#N)cc1` (stereo not given), the Potency entry was “inactive”.

Consider `C=CC[N+]1([C@H]2C[C@H]3[C@@H]4CC[C@H]5C[C@H](OC(C)=O)[C@@H](N6CCCCC6)C[C@]5(C)[C@H]4CC[C@]3(C)[C@H]2OC(=O)CC)CCCCC1`, for which the Potency result was “inactive”.

For `COC(=O)C1=CO[C@@H](O)[C@@H]2C(CO)=CC[C@H]12`, the Potency result is “inactive”.

In the case of `Nc1ncnc2n[nH]c(Nc3ccc(F)cc3)c12`, the Potency result is “inactive”.

On to `COc1cc(C(=O)OC(COCCC(C)C)CN2CCOCC2)cc(OC)c1OC` (stereo not given), for which the Potency result was “inactive”.

On to `O=C1NC(c2cccc([N+](=O)[O-])c2)=CCN1c1ccccc1O`, for which the Potency result was “inactive”.

Consider `CCc1cc(S(=O)(=O)O)c2cc(C(C)C)cccc1-2`, for which the Potency entry is “inactive”.

Turning to `O=C1CC[C@H](C(=O)N2CCCCC2)N1`, the Potency result was “inactive”.

For `CCNC(=O)NCCCOc1cccc(CN2CCCCC2)c1`, the Potency result was “inactive”.

Regarding `C[N+]1(CC2COC(c3ccccc3)(c3ccccc3)O2)CCCCC1` (stereo not given), the Potency entry was “inactive”.

Turning to `CC(=O)[C@H]1CC[C@H]2[C@@H]3C=CC4=CC(=O)CC[C@@]4(C)[C@@H]3CC[C@]12C`, the Potency entry was “inactive”.

On to `O=C(CCC1CCN(Cc2ccccc2)CC1)c1ccc2c(c1)NCCCC2`, for which the Potency result is “inactive”.

Regarding `CC(=O)Nc1ccn(C2COC(COC(=O)c3ccccc3)O2)c(=O)n1` (stereo not given), the Potency entry was “inactive”.

In the case of `O=C1NC2CCCCN2C12CCN(CCCN1c3ccccc3CCc3ccc(Cl)cc31)CC2` (stereo not given), the Potency entry was “inactive”.
